Screens (PubChem BioAssay)
HCV inh = HCV inhibition. Huh7.5.1 HCVcc-Cre infection, luciferase reporter, 44 h. actives 3.4% (n = 340,000). AID 651820. Potency, µM (titrated, usually from 41.8 µM), actives largely listed as inhibitors; active = well fitted inhibition curve with a large enough effect; inconclusive = small, poorly fitted or top-dose-only effect, or another doubt; inactive = no such curve, though single readings can be large or run the other way
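Infectious HCVcc-Cre (~0.5 moi) was added to cells just after compound, with cells seeded 4 h earlier at 1,000 per well. Luciferase activity after 44 h culture reported infection; substrate was incubated 15 min at room temperature before reading.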
Vaccinia mCherry = inhibitors of vaccinia virus infection (mCherry reporter signal); Vaccinia virus mCherry reporter infection, fluorescence; Potency, µM (series often up to 36.5 µM), most hits filed as inhibitors; actives 0.63% (n = 310,000); calls by dose curve; tested in A549 cells; note: nearly all actives have a fitted effect of over 35% in size
VACV Venus inh = vaccinia inhibition (Venus reporter); Vaccinia virus Venus reporter expression, fluorescence; Potency, µM (top dose mostly 36.5 µM), most hits filed as inhibitors; actives 0.46% (n = 330,000); AID 720580; calls by dose curve; tested in A549 cells; note: nearly all actives have a fitted effect of over 30% in size
Hits are given with their value; 0 = inactive; ? = inconclusive; - = no result given; [ ] = remark or other dose. A selection: hits, their analogues and other compounds. The true share with any hit is near 3.3%.

SMILES	HCV inh	Vaccinia mCherry	VACV Venus inh
Cc1cc(C)cc(NC(=O)CSc2nnc(COc3ccccc3Cl)o2)c1	-	0	0
CCOC(=O)Cn1c(-c2nonc2NC(=O)c2ccccc2F)nc2ccccc21	?	10µM	0
COC(=O)C1=C(c2cccc(OCc3ccccc3)c2)C[C@@H]2CC[C@H]1N2C(=O)NC1CCN(Cc2ccccc2)CC1	10µM	0	?
COc1ccc(NC(=O)CC2SC(N3CCCC3)=NC2=O)cc1Cl (stereo not drawn)	0	-	-
CN(c1ccc(F)cc1)S(=O)(=O)c1ccc(Cl)c(C(=O)NCC2(N3CCOCC3)CCCCC2)c1	11.2µM	?	0
CC(=O)c1ccc(F)c(-c2cc(C)cc3c2OC(CNC(=O)Cn2nc(C)nc2C)C3)c1 (stereo not drawn)	-	0	0
COc1ccc2cc(C(=O)N3CCN(Cc4ccc5c(c4)OCO5)CC3)[nH]c2c1	10µM	0	0
CCOc1ccc(CCNC(=O)Cn2c(-c3nonc3N)nc3ccccc32)cc1OCC	14µM	0	0
Cc1ccc(-c2nc(=Nc3ccccc3)sn2-c2ccccc2)cc1	-	14.1µM	?
CCn1c2ccccc2c2cc(NC(=O)N3CCOCC3)ccc21	?	-	0
CCN(CC)CC(=O)Nc1sc(C)cc1C(=O)c1ccccc1	8.91µM	0	0
COc1ccccc1-c1ccc2ncnc(N(C)C)c2c1	-	0	0
O=C(NCCCN1CCOCC1)/C(=C/c1cccs1)NC(=O)c1ccccc1	0	0	0
Cn1cc(CNC(=O)c2ccc3nc(Cc4ccccc4F)oc3c2)cn1	0	0	0
O=C1c2ccccc2CCC1CNCCc1ccc(O)cc1 (stereo not drawn)	-	0	0
COc1cccc(N2C(=O)C(CC(=O)Nc3cccc(F)c3)N(C3CCCC3)C2=O)c1 (stereo not drawn)	-	0	0
Cc1cccc(C)c1NC(=O)CCCSc1nnc(-c2ccc(Cl)cc2)n1-c1ccccc1	?	13µM	?
Cc1ccc(N(NC(=O)C(O)(c2ccccc2)c2ccccc2)C(=O)CCl)cc1	3.16µM	?	?
COc1ccc2cc1Oc1ccc(cc1)C[C@H]1c3cc(c(OC)cc3CCN1C)Oc1c(OC)c(OC)cc3c1[C@H](C2)N(C)CC3	?	0	0
CN1/C(=C\C(=O)Nc2ccc(Br)cc2)C(C)(C)c2ccccc21	0	0	0
CN(CCO)C(=O)c1cn(C2CCN(Cc3cccc(C(F)(F)F)c3)CC2)nn1	-	0	0
COc1cccc(/C=C2/Sc3ccc(C(=O)NCCN4CCCCCC4)cc3NC2=O)c1	5.6µM	-	-
CCc1ccc(NC(=O)C2CCN(S(=O)(=O)c3ccc4c(c3)CC(C)N4C(C)=O)CC2)cc1 (stereo not drawn)	2.82µM	0	?
COC(=O)C1=C(c2ccc(F)cc2OCc2ccccc2)C[C@@H]2CC[C@H]1N2C(=O)NCc1ccc(C(F)(F)F)cc1	?	0	?
COc1ccc(NS(=O)(=O)c2ccc(C)c(C(=O)N3CC(C)OC(C)C3)c2)cc1 (stereo not drawn)	?	0	0
SMILES	HCV inh	Vaccinia mCherry	VACV Venus inh
COc1ccc(CNc2nnnn2C)c(OC)c1	0	0	0
Cc1cc(C(=O)NCC2CCC3(CCN(Cc4ccc(-c5ccccc5)cc4)CC3)O2)n(C)n1 (stereo not drawn)	-	0	0
Cc1ccc2c(c1)CN(CCNC(=O)c1cc3ccccc3oc1=O)CC(C)O2 (stereo not drawn)	-	0	0
O=c1[nH]c2ccc(S(=O)(=O)Nc3ccc(Cl)cc3)cc2[nH]1	0	-	-
O=C1Nc2cc(C(=O)NCCN3CCCCCC3)ccc2S/C1=C\c1ccccc1	14µM	-	-
COc1ccc(/C=C(/C(=O)NCc2ccccc2)c2ccccc2)cc1	?	0	?
CCc1cccc(CC)c1NC(=O)CCS(=O)(=O)c1ccc2c(c1)CCN2C(C)=O	-	0	0
O=C(c1ccccc1-n1cccn1)N1CCOc2ccc(CN3CCOCC3)cc2C1	-	0	0
C=C(C)CNC(=O)c1ccc2nc(Cc3ccc(OC)cc3)oc2c1	0	0	0
CCc1ccc(CN(Cc2ccco2)C(=O)COc2ccccc2Cl)cc1	-	0	0
Cc1ccccc1OCCn1c(C)nc2ccccc21	5.6µM	0	0
Cc1onc(-c2c(F)cccc2Cl)c1C(=O)NC1CCCCCC1	0	0	0
CCn1c2ccccc2c2cc(NC(=O)CN(C)CC(=O)Nc3ccc(N4CCOCC4)cc3)ccc21	11µM	-	-
COc1cc2c(cc1NC(=O)CN1C(=O)NC3(CCc4ccccc43)C1=O)oc1ccccc12 (stereo not drawn)	?	10µM	?
COC(=O)C1=C(c2ccc(OCc3ccccc3)cc2)C[C@@H]2CC[C@H]1N2C(=O)NCc1ccc(OC)c(OC)c1	10µM	?	?
c1ccc(C2(CN3CCNC[C@@H]3CC3CCCCC3)CC2)cc1	22.4µM	0	0
O=C(Nc1nnc(CCc2ccccc2)s1)C1CCN(C(=O)c2ccco2)CC1	-	0	0
O=C(CCC1N=C2c3ccccc3N=C(SCC(=O)Nc3ccc(F)cc3)N2C1=O)NCc1ccco1 (stereo not drawn)	-	0	0
COC(=O)C1=C(c2ccc(OCc3ccccc3)cc2)C[C@@H]2CC[C@H]1N2C(=O)NCc1cccc(C(F)(F)F)c1	13µM	0	?
Cc1cccc(NC(=O)C2CC3CCC2C3)c1C (stereo not drawn)	0	0	0
Cc1cc(C)n2nc(-c3ccc(Cl)cc3)nc2n1	-	0	0
CCCNC(=O)c1ccc(N2CCC3(CC2)CC(c2ccccc2)=NO3)c([N+](=O)[O-])c1	?	0	0
Cc1oc(-c2ccccc2NC(=O)C2CCC2)nc1CNC(=O)c1ccc(C#CC(C)(C)O)cc1	-	0	0
O=C(Nc1cccc([N+](=O)[O-])c1)c1ccc2c(c1)C(=O)N(c1ccccn1)C2=O	0	0	0
Clc1ccc2c(ccc[n+]2CCC2CCCCC2)c1	-	0	0
SMILES	HCV inh	Vaccinia mCherry	VACV Venus inh
COC(=O)C1=C(c2ccc(F)cc2OCc2ccccc2)C[C@@H]2CC[C@H]1N2C(=O)NCc1ccccc1	0	0	0
CCOc1ccc(-c2nnc(Nc3ccc(S(N)(=O)=O)cc3)c3ccccc23)cc1	-	0	0
CCOc1ccccc1NC(=O)c1nn(C)c2c1CSc1ccccc1-2	-	0	0
Cc1cc(F)ccc1-n1nnc(C(N)=O)c1C	-	0	0
CCCNS(=O)(=O)c1ccc(OCC(=O)N2CCN(Cc3ccccc3)CC2)cc1	0	-	-
O=c1c2ccccc2nc(-c2ccco2)n1Cc1ccccc1	0	-	-
COC(=O)C1=C(c2ccc(OCc3ccccc3)cc2)C[C@@H]2CC[C@H]1N2C(=O)NCc1ccccc1OC	-	0	?
Cc1ccc(C(O)(C(=O)NN(C(=O)c2ccccc2)c2ccccc2)c2ccc(C)cc2)cc1	0	0	0
COc1ccc(-c2cc(CNC(=O)CCl)on2)cc1	?	-	8.9µM
CC(=O)N1c2ccc(S(=O)(=O)N3CCC(C(=O)Nc4ccc(C)cn4)CC3)cc2CC1C (stereo not drawn)	11.2µM	-	-
C1=Cc2ccccc2/C1=C\c1cc[cH-]c1.[Fe+2].c1cc[cH-]c1	-	0	0
Cc1cccc(NC(=O)c2cccc(S(=O)(=O)N(C)c3ccccc3)c2)n1	?	0	0
COC(=O)[C@@H]1N2C(=O)[C@@H](NC(=O)C(C)Oc3ccccc3)[C@H]2SC1(C)C (stereo partly drawn)	-	0	0
O=C(C1=C[C@H](c2ccccc2)C[C@H](OCc2ccc(CO)cc2)O1)N1CCN(Cc2ccccc2)CC1	0	0	0
